Several values for one entry are separate records, joined by “and”; a condition that tells them apart may be missing. Equal values may be shown once. Records with an inconclusive call do not appear. Where a structure was tested more than once in an assay, its records may differ in their call. Activity calls are given as the source filed them. Unless noted, calls follow the shape of the full dose curve.

The nature of assay [1]: Nuclear factor erythroid 2-related factor 2/antioxidant responsive element (Nrf2/ARE) small molecule agonists: qHTS cell viability counter screen in human keratinocytes (AID 1919968; active = well fitted curve in the direction sought with a large enough effect in the repeat runs; an effect the other way counts as inactive or inconclusive; also: nearly all actives have a fitted effect of over 55% in size; also: potency is read from the fitted curve at half-maximal effect). The gist of the method: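 In human HaCaT keratinocytes stably expressing an ARE-driven luciferase, compound exposure lasted 23 h at 37 C under 5% CO2. Viable cells are quantified with a protease-based fluorogenic reagent (CellTiter-Fluor) read 1 h after addition.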

Assay [2] is described as follows: Nuclear factor erythroid 2-related factor 2/antioxidant responsive element (Nrf2/ARE) small molecule agonists: luciferase reporter gene qHTS assay in human keratinocytes (AID 1919969). Also: nearly all actives have a fitted effect of over 35% in size. Background: Reporter assays use an easily measured gene product as a stand-in for the process of interest.
Assay [3] in a line: G protein-coupled receptor (GPCR) small molecule agonists, calcium flux assay: HEK293 wild type cell line counter screen (AID 1920065). The gist of the method: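 Fluorescence intensity signals activation. After overnight (18 h) culture and a 1 h calcium dye load at 37 C, compounds are added by pin tool and the plate read at 480/540 nm for 3 min in 1 s steps.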
Assay [4] can be described thus: p53 small molecule agonists, cell-based qHTS assay with human liver microsomes: qHTS cell viability counter screen (AID 1963579). Also: nearly all actives have a fitted effect of over 45% in size. Also: potency is read from the fitted curve at half-maximal effect. The gist of the method:
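Viability of p53RE-bla cells is measured as CellTiter-Glo luminescence following a 16 h, 37 C incubation with compound, liver microsomes from human donors and NADPH.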
In general terms: qHTS replaces the single test concentration by a dilution series.

Assay [5] can be described thus: p53 small molecule agonists, cell-based qHTS assay with rat liver microsomes: qHTS cell viability counter screen (AID 1963580). Also: nearly all actives have a fitted effect of over 45% in size. Also: potency is read from the fitted curve at half-maximal effect. The gist of the method:
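Luminescent ATP readout (CellTiter-Glo, 30 min at room temperature) reports viability of p53RE-bla HCT-116 cells after 16 h at 37 C with test compounds under metabolic activation by rat liver microsomes and NADPH at 0.5 mg/mL final each.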

The nature of assay [6]: p53 small molecule agonists, cell-based qHTS assay: qHTS cell viability counter screen (AID 1963581). Also: nearly all actives have a fitted effect of over 45% in size. Also: potency is read from the fitted curve at half-maximal effect. In outline: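 Luminescence from CellTiter-Glo, reflecting ATP content, serves as the cytotoxicity measure; it is taken after the 2 h reporter substrate step in HCT-116 p53RE-bla cells dosed for 16 h at 37 C.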
Assay [7] addresses 5-hydroxytryptamine receptor 2A (Homo sapiens) (UniProt P28223). The assay can be described thus: 5-hydroxytryptamine receptor 2A (HTR2A) small molecule antagonists, cell-based qHTS assay (AID 1963586). Also: nearly all actives have a fitted effect of over 45% in size. In outline: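 CHO cells stably expressing human HTR2A were plated for 18 h at 37 C, then loaded with calcium dye for 1 h. Compounds were preincubated 5 min at room temperature before DOI (4 nM solution) was added. Kinetic fluorescence was read for 3 min.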

Assay [8] addresses Muscarinic acetylcholine receptor M1 (Homo sapiens) (UniProt P11229). The assay can be described thus: Cholinergic receptor muscarinic 1 (CHRM1) small molecule antagonists, cell-based qHTS assay (AID 1963588). Also: nearly all actives have a fitted effect of over 40% in size. Also: potency is read from the fitted curve at half-maximal effect. In outline: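 Compounds were tested at 15 concentrations in three independent runs. Dye-loaded CHRM1-CHO cells were exposed 5 min at room temperature before stimulation by acetylcholine added at 50nM. Intracellular calcium was read kinetically on FDSS for 3 min.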

Assay [9] shares this target. The assay can be described thus: Cholinergic receptor muscarinic 1 (CHRM1) small molecule agonists, cell-based qHTS assay (AID 1963589). Also: nearly all actives have a fitted effect of over 35% in size. The gist of the method:
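Fluorescent calcium dye reports M1 activation in stably transfected CHO cells. Compounds, 15 concentrations, added after 1 h dye loading at 37 C; kinetic reading at 1 sec intervals.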

Assay [10] in a line: cAMP Responsive Elements (CRE) small molecule agonists, cell-based qHTS assay (AID 1963590). The gist of the method:
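Compound exposure lasted 3 h at 37 C/5% CO2 in CRE-bla HEK 293T cells grown in assay medium with 10% dialyzed FBS and 25 mM HEPES. Reporter signal came from LiveBLAzer B/G FRET substrate, 2 h, room temperature.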

The nature of assay [11]: cAMP Responsive Elements (CRE) small molecule antagonists, cell-based qHTS assay (AID 1963591; active = well fitted inhibition curve with a large enough effect in the signal ratio in the repeat runs, not every such curve was filed as active; the % refers to the signal ratio). The gist of the method: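 Stimulation used NKH477 at a final 0.25 uM for 3 h in compound-treated CRE-bla HEK293T cells, seeded 18 h beforehand. Reporter activity was measured with LiveBLAzer B/G FRET substrate after 2 h at room temperature.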
The target of assay [12] is Beta-2 adrenergic receptor (Homo sapiens) (UniProt P07550). The assay can be described thus: Adrenergic beta2 receptor (ADRB2) small molecule agonists, cell-based qHTS assay (AID 1963593).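 Also: CHO cells stably overexpressing human ADRB2.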 In outline:
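CHO cells stably over-expressing ADRB2 were plated overnight at 37C, then dosed with compounds plus a stimulation mix containing 100uM IBMX and 25uM Ro-20-1724 for 0.5hr at room temperature. cAMP was measured by HTRF competition, 1hr.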

Assay [13] addresses D(2) dopamine receptor (Homo sapiens) (UniProt P14416). The assay can be described thus: Dopamine D2 receptor (DRD2) small molecule antagonists, cell-based qHTS assay (AID 1963595; active = well fitted inhibition curve with a large enough effect in the signal ratio in the repeat runs, with a control signal flat; the % refers to the signal ratio). The gist of the method:
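DRD2-HEK293; 0.1 mM Ro20-1724; cpd 10 min RT; NKH477 200 nM + quinpirole 12 nM, 30 min RT; HTRF cAMP (cAMP-d2/anti-cAMP cryptate), 665/620 nm ratio after 1 h.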

Assay [14] concerns the target KiSS-1 receptor (Homo sapiens) (UniProt Q969F8). The assay can be described thus: Human kisspeptin (KISS1R) small molecule agonists, calcium flux assay in KISS1R-HEK293 cells (AID 1920064; active = well fitted curve in the direction sought with a large enough effect in the repeat runs; an effect the other way counts as inactive or inconclusive). In outline: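 Concentration-response testing used 15 concentrations in triplicate on human KISS1R-expressing HEK293 cells. Calcium-dependent fluorescence (Ex/Em 480/540) was followed kinetically for 3 min after compound transfer.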
A general note: Calcium flux is commonly read through the fluorescence of an indicator in the cells.

The nature of assay [15]: p53 small molecule agonists, cell-based qHTS assay with human liver microsomes (AID 1963577).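 Also: p53 response element beta-lactamase reporter cells with liver microsomes plus NADPH.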 The gist of the method: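 HLM-supplemented p53RE-bla reporter assay: 16 h compound exposure at 37 C, microsomes and NADPH each 0.5 mg/mL final, read by fluorescence intensity.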
The nature of assay [16]: p53 small molecule agonists, cell-based qHTS assay with rat liver microsomes (AID 1963578). In outline: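 Quantitative HTS of the Tox21 10K library: p53RE-bla cells, rat liver microsomes plus NADPH at 0.5 mg/mL final each, 16 h at 37 C, beta-lactamase fluorescence detection.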
The nature of assay [17]: p53 small molecule agonists, cell-based qHTS assay (AID 1963582; active = well fitted activation curve with a large enough effect in the signal ratio in the repeat runs, not every such curve was filed as active; the % refers to the signal ratio). The gist of the method: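 After plating, p53RE-bla cells sat 5 h in the incubator; compounds or DMSO vehicle were pinned in; a 16 h incubation at 37 C followed; FRET substrate was added and, 2 h later at RT, fluorescence was measured.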
For assay [18], the target named is 5-hydroxytryptamine receptor 2A (Homo sapiens) (UniProt P28223). The assay can be described thus: 5-hydroxytryptamine receptor 2A (HTR2A) small molecule agonists, cell-based qHTS assay (AID 1963587). Also: nearly all actives have a fitted effect of over 30% in size. In outline:
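HTR2A-CHO cells, plated 18 h at 37 C/5% CO2, dye-loaded 1 h at 37 C; compounds in DMSO added by pin tool (agonist mode). Intracellular calcium flux read as kinetic fluorescence on FDSS over 2 min at 1 s intervals.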

Assay [19] deals with Beta-2 adrenergic receptor (Homo sapiens) (UniProt P07550). The assay can be described thus: Adrenergic beta2 receptor (ADRB2) small molecule antagonists, cell-based qHTS assay (AID 1963592). Also: series mostly up to about 92 µM; nearly all actives have a fitted effect of over 50% in size. In outline:
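Assay format: CHO-ADRB2 cells, 18-20hr seeding at 37C/5% CO2, then compound plus 1nM isoproterenol agonist mix for 0.5hr RT. Homogeneous time-resolved fluorescence cAMP detection after 1hr, expressed as 665/615 nm ratio.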

Assay [20] deals with D(2) dopamine receptor (Homo sapiens) (UniProt P14416). The assay can be described thus: Dopamine D2 receptor (DRD2) small molecule agonists, cell-based qHTS assay (AID 1963594). Also: nearly all actives have a fitted effect of over 35% in size. In outline:
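HEK293 cells stably expressing DRD2 were cultured 24 h at 37 C, then given Ro20-1724 (0.1 mM final) and compounds for 10 min at room temperature. NKH477 (200nM) was then added for 30 min. cAMP was read by HTRF.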

Chain of D(2) dopamine receptor (Homo sapiens) (P14416 whole entry, looked up): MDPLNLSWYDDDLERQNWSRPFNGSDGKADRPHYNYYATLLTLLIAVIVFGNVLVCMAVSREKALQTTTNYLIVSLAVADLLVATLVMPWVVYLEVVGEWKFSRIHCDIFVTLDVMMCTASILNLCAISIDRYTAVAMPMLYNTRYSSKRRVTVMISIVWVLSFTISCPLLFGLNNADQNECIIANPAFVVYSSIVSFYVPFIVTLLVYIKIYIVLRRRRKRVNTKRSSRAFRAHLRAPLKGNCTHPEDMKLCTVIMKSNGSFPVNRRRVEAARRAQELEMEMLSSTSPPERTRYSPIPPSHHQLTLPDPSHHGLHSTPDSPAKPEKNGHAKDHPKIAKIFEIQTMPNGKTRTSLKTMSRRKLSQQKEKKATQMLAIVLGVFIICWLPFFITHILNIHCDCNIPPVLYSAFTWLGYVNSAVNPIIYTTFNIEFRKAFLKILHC
Chain of Muscarinic acetylcholine receptor M1 (Homo sapiens) (P11229 whole entry, looked up): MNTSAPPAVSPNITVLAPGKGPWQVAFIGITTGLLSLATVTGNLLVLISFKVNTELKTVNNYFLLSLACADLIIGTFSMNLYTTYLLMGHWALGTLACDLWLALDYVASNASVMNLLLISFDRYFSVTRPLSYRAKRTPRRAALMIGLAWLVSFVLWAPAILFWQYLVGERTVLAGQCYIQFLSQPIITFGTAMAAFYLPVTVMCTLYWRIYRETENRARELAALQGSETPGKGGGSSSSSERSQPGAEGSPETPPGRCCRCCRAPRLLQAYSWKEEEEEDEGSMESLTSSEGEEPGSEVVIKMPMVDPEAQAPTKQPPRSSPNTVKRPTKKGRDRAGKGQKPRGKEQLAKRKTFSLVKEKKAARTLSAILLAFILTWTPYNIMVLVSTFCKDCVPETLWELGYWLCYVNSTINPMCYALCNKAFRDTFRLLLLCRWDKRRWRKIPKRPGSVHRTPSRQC
Chain of 5-hydroxytryptamine receptor 2A (Homo sapiens) (P28223 whole entry, looked up): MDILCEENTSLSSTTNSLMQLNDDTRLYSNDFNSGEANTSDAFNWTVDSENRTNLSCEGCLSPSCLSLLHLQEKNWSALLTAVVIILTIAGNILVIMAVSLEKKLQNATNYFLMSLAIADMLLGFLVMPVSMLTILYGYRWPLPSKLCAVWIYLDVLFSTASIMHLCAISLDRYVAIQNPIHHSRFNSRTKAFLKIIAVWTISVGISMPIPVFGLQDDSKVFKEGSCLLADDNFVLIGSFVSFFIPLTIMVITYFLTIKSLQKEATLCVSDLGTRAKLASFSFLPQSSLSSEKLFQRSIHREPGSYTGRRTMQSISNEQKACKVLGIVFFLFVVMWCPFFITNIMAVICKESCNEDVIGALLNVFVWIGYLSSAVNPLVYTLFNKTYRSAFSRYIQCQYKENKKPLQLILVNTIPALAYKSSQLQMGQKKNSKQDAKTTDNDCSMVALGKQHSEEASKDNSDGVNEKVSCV
Chain of KiSS-1 receptor (Homo sapiens) (Q969F8 whole entry, looked up): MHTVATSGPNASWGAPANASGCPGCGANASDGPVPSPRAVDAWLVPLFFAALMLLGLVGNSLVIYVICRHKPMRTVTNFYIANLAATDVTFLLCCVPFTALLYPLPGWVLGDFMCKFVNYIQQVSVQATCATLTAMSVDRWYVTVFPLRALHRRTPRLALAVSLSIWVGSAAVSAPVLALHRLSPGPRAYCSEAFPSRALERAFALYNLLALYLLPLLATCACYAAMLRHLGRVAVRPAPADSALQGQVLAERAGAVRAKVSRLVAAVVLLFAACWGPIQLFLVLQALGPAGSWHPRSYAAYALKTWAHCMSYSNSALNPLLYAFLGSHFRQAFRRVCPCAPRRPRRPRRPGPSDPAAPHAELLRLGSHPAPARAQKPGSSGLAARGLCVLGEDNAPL
Chain of Beta-2 adrenergic receptor (Homo sapiens) (P07550 whole entry, looked up): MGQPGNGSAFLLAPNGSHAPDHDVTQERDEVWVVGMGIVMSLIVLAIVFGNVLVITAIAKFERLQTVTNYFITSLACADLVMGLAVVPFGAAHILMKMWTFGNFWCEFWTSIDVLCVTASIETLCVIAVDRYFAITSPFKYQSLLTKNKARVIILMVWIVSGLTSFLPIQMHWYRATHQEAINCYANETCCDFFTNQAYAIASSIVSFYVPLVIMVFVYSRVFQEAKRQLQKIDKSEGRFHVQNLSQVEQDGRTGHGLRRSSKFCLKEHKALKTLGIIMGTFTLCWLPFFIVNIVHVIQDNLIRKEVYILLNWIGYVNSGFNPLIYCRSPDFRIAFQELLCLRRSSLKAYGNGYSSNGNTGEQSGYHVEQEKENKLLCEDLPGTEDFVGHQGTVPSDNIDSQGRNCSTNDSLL

Regarding `CCOP(=O)(O)OCC` (tested in a mixture with another compound), the Potency result in [1] is “inactive and 24.1 µM (active)”; in assay [4] it was “inactive and 36.1 µM (active)”; in [5] it was “inactive and 36.1 µM (active)”; in assay [6] it was “inactive and 28.6 µM (active)”; in assay [8] it was “inactive and 1.48 µM (active)”. The Potency entry in assay [2], in assay [3], in [7], in assay [9], in [10] and in [11] was “inactive” throughout. For the same compound, the Potency result in assay [12] and in assay [13] was “inactive” each time.

On to `CCCCCCC#N`, for which the Potency entry in assay [1], in [14], in assay [3], in assay [15], in assay [16] and in assay [4] was “inactive” in each case. Besides, the Potency entry in assay [5], in assay [6], in assay [17], in [7], in assay [18] and in assay [8] was “inactive” throughout. Also, the Potency entry in assay [9], in assay [10], in [11] and in assay [19] was “inactive” throughout.

As to `C=CCN=C=S`, the Potency result in assay [1], in assay [14], in assay [3], in assay [15], in [16] and in assay [4] was “inactive” each time. Also, the Potency result in assay [5], in assay [6], in [17], in [7], in assay [18] and in assay [8] was “inactive” each time. The Potency result in assay [9], in assay [10], in assay [11], in assay [19], in [20] and in assay [13] was “inactive” each time.

As to `COc1ccc(CO)cc1`, the Potency entry in assay [1], in assay [14], in assay [3], in assay [15], in assay [16] and in assay [4] was “inactive” throughout. In addition, the Potency entry in assay [5], in [6], in assay [7], in [18], in assay [8] and in assay [9] was “inactive” in each case. The Potency entry in [10], in assay [11], in [19], in [12], in assay [20] and in [13] was “inactive” each time.

In the case of `Oc1ccc(Cl)cc1`, the Potency result in assay [1], in assay [14], in [3], in assay [15], in assay [16] and in assay [4] was “inactive” in each case. In addition, the Potency entry in [5], in [6], in assay [17], in assay [7], in assay [18] and in assay [8] was “inactive” throughout. In addition, the Potency entry in assay [10], in assay [11], in [19], in assay [12], in assay [20] and in [13] was “inactive” throughout.

Turning to `CCCCn1cc[n+](C)c1C`, the Potency result in assay [1], in assay [2], in assay [3], in assay [4], in assay [5] and in assay [6] was “inactive” in each case. Besides, the Potency result in [7], in assay [18], in assay [8], in assay [9], in assay [10] and in [11] was “inactive” each time. Moreover, the Potency entry in assay [19], in assay [12], in assay [20] and in assay [13] was “inactive” each time.

Take `CC(Br)C(=O)O` (stereo not drawn): the Potency result in assay [1], in assay [14], in assay [3], in [15], in assay [16] and in assay [4] was “inactive” in each case. Further, the Potency entry in assay [5], in assay [6], in [17], in assay [7], in assay [18] and in assay [8] was “inactive” each time. Further, the Potency entry in [9], in assay [10], in assay [11], in assay [19], in assay [12] and in assay [20] was “inactive” throughout. In [13], the Potency result is “inactive”.

Source of the values: PubChem BioAssay (Tox21).
